# Source: publication PMC5540273 (PLoS ONE, 2017)
# Where two headings read alike, the source gives them in different places.
# Tests used:
# NIM1 = tested on: T1, NIM1; conditions: concentration: 1 μM, replicates: in singlicate; n = 1
# T1 construct: gene MGC42105
# NLK = conditions: concentration: 1 μM, replicates: in singlicate; n = 1
# OSR1 = tested on: T2, OSR1; conditions: concentration: 1 μM, replicates: in singlicate; n = 1
# T2 construct: gene OXSR1
# PAK1 = conditions: concentration: 1 μM, replicates: in singlicate; n = 1
# PAK2 = conditions: concentration: 1 μM, replicates: in singlicate; n = 1
# PAK3 = conditions: concentration: 1 μM, replicates: in singlicate; n = 1
# PAK4 = conditions: n = 1
# PAK6 = conditions: concentration: 1 μM, replicates: in singlicate; n = 1
# PAK7 = conditions: concentration: 1 μM, replicates: in singlicate; n = 1
# PCTK1 = tested on: T3, PCTK1; conditions: concentration: 1 μM, replicates: in singlicate; n = 1
# T3 construct: gene CDK16
# PCTK2 = tested on: T4, PCTK2; conditions: concentration: 1 μM, replicates: in singlicate; n = 1
# T4 construct: gene CDK17
# PCTK3 = tested on: T5, PCTK3; conditions: concentration: 1 μM, replicates: in singlicate; n = 1
# T5 construct: gene CDK18
# PDGFRA = conditions: concentration: 1 μM, replicates: in singlicate; n = 1
# PDGFRB = conditions: concentration: 1 μM, replicates: in singlicate; n = 1
# PDPK1 = conditions: concentration: 1 μM, replicates: in singlicate; n = 1
# PFTAIRE2 = conditions: concentration: 1 μM, replicates: in singlicate; n = 1
# PFTK1 = tested on: T6, PFTK1; conditions: concentration: 1 μM, replicates: in singlicate; n = 1
# T6 construct: gene CDK14
# PHKG1 = conditions: concentration: 1 μM, replicates: in singlicate; n = 1
# PHKG2 = conditions: concentration: 1 μM, replicates: in singlicate; n = 1
# PIK3C2B = conditions: concentration: 1 μM, replicates: in singlicate; n = 1
# [1] = concentration: 1 μM, replicates: in singlicate
# 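Further: KINOMEscan kinase panel screen.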
smiles,measurement,setting,value
Cc1cccc(Nc2nc(N[C@H]3CCCC[C@H]3N)ncc2C(N)=O)c1.Cl [GSK986310],%Inh,NIM1,18%
same,%Inh,NLK,27%
same,%Inh,OSR1,33%
same,%Inh,PAK1,40%
same,%Inh,PAK2,70%
same,%Inh,PAK3,55%
same,%Inh,PAK4; 1 µM,95.4%
same,%Inh,PAK6,89%
same,%Inh,PAK7,99.5%
same,%Inh,PCTK1,10%
same,%Inh,PCTK2,17%
same,%Inh,PCTK3,24%
same,%Inh,PDGFRA,12%
same,%Inh,PDGFRB,80%
same,%Inh,PDPK1,3%
same,%Inh,PFTAIRE2,24%
same,%Inh,PFTK1,29%
same,%Inh,PHKG1,33%
same,%Inh,PHKG2,44%
same,%Inh,PIK3C2B,0%
Cc1ccc(NC(=O)c2ccnc(N3CCCCC3)c2)cc1-c1ccc(C(=O)NCC2CC2)cc1 [GW775610],%Inh,NIM1,8%
same,%Inh,NLK,15%
same,%Inh,OSR1,0%
same,%Inh,PAK1,0%
same,%Inh,PAK2,0%
same,%Inh,PAK3,15%
same,%Inh,PAK4; [1],17%
same,%Inh,PAK6,0%
same,%Inh,PAK7,0%
same,%Inh,PCTK1,73%
same,%Inh,PCTK2,15%
same,%Inh,PCTK3,0%
same,%Inh,PDGFRA,59%
same,%Inh,PDGFRB,98.3%
same,%Inh,PDPK1,0%
same,%Inh,PFTAIRE2,19%
same,%Inh,PFTK1,0%
same,%Inh,PHKG1,0%
same,%Inh,PHKG2,0%
same,%Inh,PIK3C2B,18%
Cl.Cl.NCC(NC(=O)c1cc(-c2cccnc2)c(-c2ccnc3[nH]ccc23)s1)c1ccccc1 (centres unmarked) [GSK1323434],%Inh,NIM1,36%
same,%Inh,NLK,19%
same,%Inh,OSR1,17%
same,%Inh,PAK1,4%
same,%Inh,PAK2,6%
same,%Inh,PAK3,39%
same,%Inh,PAK4; [1],0%
same,%Inh,PAK6,28%
same,%Inh,PAK7,65%
same,%Inh,PCTK1,0%
same,%Inh,PCTK2,14%
same,%Inh,PCTK3,0%
same,%Inh,PDGFRA,0%
same,%Inh,PDGFRB,28%
same,%Inh,PDPK1,26%
same,%Inh,PFTAIRE2,29%
same,%Inh,PFTK1,28%
same,%Inh,PHKG1,7%
same,%Inh,PHKG2,2%
same,%Inh,PIK3C2B,0%
CCOc1nccc(-c2c(-c3ccc(F)cc3)ncn2C2CCNCC2)n1 [SB-249175],%Inh,NIM1,44%
same,%Inh,NLK,45%
same,%Inh,OSR1,47%
same,%Inh,PAK1,6%
same,%Inh,PAK2,29%
same,%Inh,PAK3,0%
same,%Inh,PAK4; [1],32%
same,%Inh,PAK6,3%
same,%Inh,PAK7,6%
same,%Inh,PCTK1,26%
same,%Inh,PCTK2,5%
same,%Inh,PCTK3,17%
same,%Inh,PDGFRA,13%
same,%Inh,PDGFRB,8%
same,%Inh,PDPK1,6%
same,%Inh,PFTAIRE2,0%
same,%Inh,PFTK1,20%
same,%Inh,PHKG1,0%
same,%Inh,PHKG2,0%
same,%Inh,PIK3C2B,23%
O=C(O)C(F)(F)F.O=c1[nH]ccc2nc(N[C@@H]3CCNC3)nc(Nc3cc(Cl)cc(Cl)c3)c12 [GSK2188764],%Inh,NIM1,67%
same,%Inh,NLK,19%
same,%Inh,OSR1,54%
same,%Inh,PAK1,92.2%
same,%Inh,PAK2,78%
same,%Inh,PAK3,96.9%
same,%Inh,PAK4; [1],96.4%
same,%Inh,PAK6,96%
same,%Inh,PAK7,99.9%
same,%Inh,PCTK1,7%
same,%Inh,PCTK2,22%
same,%Inh,PCTK3,25%
same,%Inh,PDGFRA,46%
same,%Inh,PDGFRB,94.8%
same,%Inh,PDPK1,76%
same,%Inh,PFTAIRE2,20%
same,%Inh,PFTK1,27%
same,%Inh,PHKG1,96.1%
same,%Inh,PHKG2,94.7%
same,%Inh,PIK3C2B,13%
CCn1c(-c2nonc2N)nc2c(-c3ccccc3)ncc(OCCCN)c21.O=C(O)C(F)(F)F.O=C(O)C(F)(F)F [GSK260205],%Inh,NIM1,39%
same,%Inh,NLK,94.5%
same,%Inh,OSR1,3%
same,%Inh,PAK1,2%
same,%Inh,PAK2,31%
same,%Inh,PAK3,49%
same,%Inh,PAK4; [1],0%
same,%Inh,PAK6,0%
same,%Inh,PAK7,0%
same,%Inh,PCTK1,0%
same,%Inh,PCTK2,0%
same,%Inh,PCTK3,0%
same,%Inh,PDGFRA,18%
same,%Inh,PDGFRB,98.8%
same,%Inh,PDPK1,0%
same,%Inh,PFTAIRE2,0%
same,%Inh,PFTK1,13%
same,%Inh,PHKG1,0%
same,%Inh,PHKG2,0%
same,%Inh,PIK3C2B,1%
Cc1ccc(C)c(NC(=O)Nc2ccc(C)c(-c3ccc(C(=O)Nc4ccncc4)cc3)c2)c1 [GSK1398473],%Inh,NIM1,1%
same,%Inh,NLK,50%
same,%Inh,OSR1,2%
same,%Inh,PAK1,21%
same,%Inh,PAK2,15%
same,%Inh,PAK3,15%
same,%Inh,PAK4; [1],0%
same,%Inh,PAK6,0%
same,%Inh,PAK7,0%
same,%Inh,PCTK1,13%
same,%Inh,PCTK2,0%
same,%Inh,PCTK3,23%
same,%Inh,PDGFRA,80%
same,%Inh,PDGFRB,100%
same,%Inh,PDPK1,2%
same,%Inh,PFTAIRE2,12%
same,%Inh,PFTK1,14%
same,%Inh,PHKG1,0%
same,%Inh,PHKG2,0%
same,%Inh,PIK3C2B,0%
CN(c1ccc(F)c(NC(=O)c2cccc(OC(C)(C)C#N)c2Cl)c1)c1ccc2nc(NC(=O)C3CC3)sc2n1,%Inh,NIM1,8%
same,%Inh,NLK,78%
same,%Inh,OSR1,5%
same,%Inh,PAK1,5%
same,%Inh,PAK2,0%
same,%Inh,PAK3,27%
same,%Inh,PAK4; [1],0%
same,%Inh,PAK6,0%
same,%Inh,PAK7,0%
same,%Inh,PCTK1,2%
same,%Inh,PCTK2,0%
same,%Inh,PCTK3,0%
same,%Inh,PDGFRA,97.8%
same,%Inh,PDGFRB,100%
same,%Inh,PDPK1,36%
same,%Inh,PFTAIRE2,11%
same,%Inh,PFTK1,0%
same,%Inh,PHKG1,7%
same,%Inh,PHKG2,0%
same,%Inh,PIK3C2B,15%
O=C1NC(=O)C(c2ccccc2Cl)=C1Nc1cccc(Cl)c1 [SB-342409],%Inh,NIM1,4%
same,%Inh,NLK,22%
same,%Inh,OSR1,2%
same,%Inh,PAK1,24%
same,%Inh,PAK2,17%
same,%Inh,PAK3,0%
same,%Inh,PAK4; [1],0%
same,%Inh,PAK6,7%
same,%Inh,PAK7,0%
same,%Inh,PCTK1,34%
same,%Inh,PCTK2,0%
same,%Inh,PCTK3,31%
same,%Inh,PDGFRA,0%
same,%Inh,PDGFRB,13%
same,%Inh,PDPK1,13%
same,%Inh,PFTAIRE2,21%
same,%Inh,PFTK1,13%
same,%Inh,PHKG1,0%
same,%Inh,PHKG2,0%
same,%Inh,PIK3C2B,0%
Fc1cc(Cl)ccc1Nc1ccnc2cc(-c3ccc(CN4CCSCC4)o3)ccc12 [GW560106],%Inh,NIM1,23%
same,%Inh,NLK,30%
same,%Inh,OSR1,0%
same,%Inh,PAK1,8%
same,%Inh,PAK2,4%
same,%Inh,PAK3,45%
same,%Inh,PAK4; [1],0%
same,%Inh,PAK6,0%
same,%Inh,PAK7,0%
same,%Inh,PCTK1,0%
same,%Inh,PCTK2,0%
same,%Inh,PCTK3,8%
same,%Inh,PDGFRA,99.1%
same,%Inh,PDGFRB,100%
same,%Inh,PDPK1,0%
same,%Inh,PFTAIRE2,6%
same,%Inh,PFTK1,11%
same,%Inh,PHKG1,1%
same,%Inh,PHKG2,0%
same,%Inh,PIK3C2B,0%
